MITF primary – blocks human microphthalmia-associated transcription factor | O75030 | AlphaScreen MITF homodimerization, bead proximity signal | inhibition, % at 2.6 µM | 0.91% of 650,000 active; in the data active means inhibition above about 50%
TEAD-YAP inh – TEAD-YAP interaction inhibition | HEK-TIYL cells, TEAD-Gal4/YAP UAS-luciferase luminescence | inhibition, % at 9.12 µM | 1.4% of 640,000 active | AID 1259422; in the data active means inhibition above about 32%
GPR151 activ – human GPR151 activation. PathHunter beta-arrestin GPR151 cells, luminescence. 1% of 650,000 active. activation, % at 11.2 µM. Q8TDV0; in the data active means activation above about 4.9%
Target sequence (Q8TDV0 whole entry, looked up): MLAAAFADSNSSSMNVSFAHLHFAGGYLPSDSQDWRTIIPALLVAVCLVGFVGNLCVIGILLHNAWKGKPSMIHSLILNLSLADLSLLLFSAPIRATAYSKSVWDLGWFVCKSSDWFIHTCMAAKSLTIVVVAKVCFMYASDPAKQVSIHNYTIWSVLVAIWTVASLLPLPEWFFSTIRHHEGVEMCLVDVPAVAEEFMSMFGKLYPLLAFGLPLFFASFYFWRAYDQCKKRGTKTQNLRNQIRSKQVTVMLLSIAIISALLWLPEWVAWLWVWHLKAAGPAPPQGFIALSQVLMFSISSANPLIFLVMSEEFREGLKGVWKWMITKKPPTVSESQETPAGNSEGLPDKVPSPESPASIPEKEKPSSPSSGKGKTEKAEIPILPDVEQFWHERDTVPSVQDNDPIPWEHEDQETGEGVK
FBW7 activator – activators of human E3 ligase FBW7; AID 1259310; 0.13% of 650,000 active; normalized activity (activation), % at 26.1 µM; AlphaScreen FBW7–phospho-cyclin E peptide binding, activator screen; in the data active means normalized activity above about 1.9%;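 further: purified mutant Fbw7 with reduced substrate affinity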
MITF inh conf – human MITF inhibition, confirmation; AID 1259372; shares compounds with MITF primary; inhibition, % at 2.6 µM; AlphaScreen MITF homodimerization, biotin/His-MITF beads; 16% of 4,700 active;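 active means inhibition above a cutoff derived from the DMSO control wells, cut at about 28% in these data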;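 further: inhibitors lower the bead chemiluminescence by keeping MITF from dimerizing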
AS interf DR – counter-screen: compounds optically interfering with AlphaScreen; shares compounds with MITF primary; AlphaScreen optical interference counterscreen, cell-free; IC50, µM; 6% of 480 active; AID 1259373; call rule not given here
AlphaScreen intf2 – counter-screen: compounds optically interfering with AlphaScreen; shares compounds with MITF primary; LysRS AlphaScreen counterscreen, signal interference, triplicate; inhibition, % at 2.6 µM; 7.6% of 4,700 active; AID 1259376;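 active means inhibition above a cutoff derived from the DMSO control wells, cut at about 30% in these data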
Of the large screens only hits and unclear results are named; the others gave an inactive call (follow-up assays come after a bar, where shown). Only some compounds are listed: those with a hit (about 3.4% of all), similar ones and a draw of the others.

COc1cc2cc3c(N)c(C(=O)NCc4ccco4)sc3nc2cc1OC	none
Cc1ccc(N2C(=O)C3CC=C(Cl)CC3C2=O)cc1[N+](=O)[O-] (centres undefined)	none
N#CSCC(=O)NS(=O)(=O)c1ccc(Cl)cc1	none
NNC(=O)C1CCCN(Cc2cccc(Oc3ccccc3)c2)C1 (centres undefined)	MITF primary 54 | MITF inh conf inactive | AlphaScreen intf2 inactive
COc1ccc(-n2nc([N+](=O)[O-])c(=Nc3ccc(F)cc3Cl)n2O)cc1	none
CCC(C)NCCCOc1ccc(Br)cc1C (centres undefined)	MITF primary 57 | MITF inh conf inactive | AlphaScreen intf2 inactive
Cc1cccc(CNC(=O)C2CC23CCN(C(=O)c2c(-c4ccccc4)noc2C)CC3)n1 (centres undefined)	MITF primary 80 | MITF inh conf inactive | AlphaScreen intf2 inactive
CCC(C)c1ccccc1OCCOCCN(C)C (centres undefined)	MITF primary 86 | MITF inh conf inactive | AlphaScreen intf2 inactive
COc1cccc(CN2CCN(C3CCCCCC3)CC2)c1	MITF primary 58 | MITF inh conf inactive | AlphaScreen intf2 inactive
COCCNCCOc1c(Cl)cc(C)cc1Br	MITF primary 64.0 | MITF inh conf inactive | AlphaScreen intf2 inactive
COc1ccccc1CN1CCN(S(=O)(=O)c2ccccc2)CC1	MITF primary 63 | MITF inh conf inactive | AlphaScreen intf2 inactive
COc1ccccc1N1CCN(C2CCN(Cc3cccc(F)c3)CC2)CC1	MITF primary 61.7 | MITF inh conf inactive | AlphaScreen intf2 inactive
O=C(O)c1cc(C(=O)O)cc(-c2ccc(/C=N\n3cnnc3)o2)c1	MITF primary 63 | MITF inh conf 38 | AS interf DR inactive | AlphaScreen intf2 inactive
Cc1ccc(CCC(=O)Nc2ccc(-c3cn4c5c(nnc4n3)CCCC5)cc2)o1	MITF primary 56.2 | MITF inh conf 66.4 | AS interf DR inactive | AlphaScreen intf2 inactive
CSc1ccc(CN2CCN(Cc3cccc4ccccc34)CC2)cc1	MITF primary 74.4 | MITF inh conf inactive | AlphaScreen intf2 inactive
COc1ccc(CSc2nsc(SCc3ccc(OC)cc3)c2C#N)cc1	none
CCN1CCCC1CNCC(O)COc1ccccc1 (centres undefined)	MITF primary 56 | MITF inh conf inactive | AlphaScreen intf2 inactive
COC(=O)c1sc2ccccc2c1NC(=O)c1ccc(C(=O)c2ccccc2)cc1	none
COc1cccc(C(=O)/C=C/Nc2ccc(N(C)C)cc2)c1	none
O=S(=O)(Nc1ccc2c(c1)OCO2)c1ccc(Oc2ccc(Br)cc2)cc1	none
Cc1ccc(C(=O)OCC(=O)Nc2ccc(C(N)=O)cc2)cc1NC(=O)c1ccco1	none
COc1cc(Br)cc(CNc2ccc3oc(Cc4ccc(Cl)cc4)nc3c2)c1O	none
CC(C)(C)c1ccc(SCCc2ccccn2)cc1	MITF primary 63 | MITF inh conf inactive | AlphaScreen intf2 inactive
CCC(C)NCCOCCOc1ccc(OC)cc1 (centres undefined)	MITF primary 84 | MITF inh conf inactive | AlphaScreen intf2 inactive
CCOC(=O)C1CCCN(Cc2ccccc2)C1 (centres undefined)	none
O=C(CSc1nc(NCc2ccco2)c2ccccc2n1)N1CCN(c2ccccc2)CC1	MITF primary 52 | MITF inh conf inactive | AlphaScreen intf2 inactive
Cc1ccc(OCCCCN2CCNCC2)c([N+](=O)[O-])c1	MITF primary 80 | MITF inh conf inactive | AlphaScreen intf2 inactive
OCc1cccc(-c2cnn3c(NCCCN4CCOCC4)ccnc23)c1	none
CC1CC(C)CN(C(=O)c2c[nH]c3ccc(S(=O)(=O)N4CCOCC4)cc3c2=O)C1 (centres undefined)	none
OCCOCCN1CCN(Cc2ccc(F)c(Br)c2)CC1	MITF primary 80.9 | MITF inh conf inactive | AlphaScreen intf2 inactive
C/C(=C\C(=O)c1cccnc1)Nc1cccc(C(F)(F)F)c1	none
CCc1cccc(OCCCNC(C)CC)c1 (centres undefined)	MITF primary 82 | MITF inh conf inactive | AlphaScreen intf2 inactive
O=C1c2ccccc2C(=O)N1c1ncc(Cc2cc(Cl)ccc2Cl)s1	none
COc1ccc(C(CC(=O)Nc2nccs2)N2Cc3ccccc3C2=O)cc1OC (centres undefined)	none
CN(C)CCOc1cc(-c2cn[nH]c2)cc2sc(C3COc4ccccc4C3)nc12 (centres undefined)	none
Cc1cccc(C(=O)NC(=S)Nc2ccc3nn(-c4ccccc4)nc3c2)c1	none
COc1ccc(C(=O)Cn2c(N3CCOCC3)nc3c2c(=O)n(C)c(=O)n3C)cc1	none
C=CCn1c(SCC(=O)NCc2ccc3c(c2)OCO3)nc2scc(-c3ccccc3)c2c1=O	MITF primary 57 | MITF inh conf inactive | AlphaScreen intf2 inactive
COC(=O)c1ccccc1OCCCCN1CC(C)OC(C)C1 (centres undefined)	MITF primary 62.5 | MITF inh conf inactive | AlphaScreen intf2 inactive
Cc1ccc(/C=c2\sc3ncnn3c2=O)o1	MITF primary 61 | MITF inh conf inactive | AlphaScreen intf2 inactive
COc1cc(CN2CCN(C3CCCCC3C)CC2)cc(OC)c1OC (centres undefined)	MITF primary 74 | MITF inh conf inactive | AlphaScreen intf2 inactive
O=C(Cc1ccccc1F)Nc1ccc2c(c1)CN(C(=O)c1csnn1)CC2	none
O=C1N/C(=C/c2ccccc2)C(=O)N1c1cccc(Cl)c1	none
COc1ccc(OC)c(NC(=O)CSc2nnc(-c3ccccc3)n2-n2cccc2)c1	none
O=C(COc1ccccc1)NC(c1ccccc1)c1cc(Cl)c2cccnc2c1O (centres undefined)	none
COC(=O)c1ccc(Cn2c([N+](=O)[O-])cnc2C)cc1	MITF primary 78 | MITF inh conf inactive | AlphaScreen intf2 inactive
O=C(/C=C/c1ccc(F)cc1)NC1CC1	none
O=C(c1ccncc1)N1CCN(Cc2c[nH]c3ccccc23)CC1	MITF primary 56 | MITF inh conf inactive | AlphaScreen intf2 inactive
Cc1ccc(OCC(=O)Nc2ccc(-c3nc4ccc(C)cc4s3)cc2)cc1	none
CC(NC(=O)C1CCNCC1)c1ccccc1 (centres undefined)	MITF primary 51 | MITF inh conf inactive | AlphaScreen intf2 inactive
NC(=O)CN1CCCC1=Nc1ccccc1	none
O=C(Nc1ccc(Br)cc1C(=O)c1ccccc1)c1ccc(Nc2nc(-c3ccccc3)c3cc(Cl)ccc3n2)cc1	none
CC(=O)Nc1ccc(C(=O)NC(CC(=O)O)c2cccc([N+](=O)[O-])c2)cc1 (centres undefined)	MITF primary 60 | MITF inh conf inactive | AlphaScreen intf2 inactive
O=C(CCCOc1ccc(Cl)cc1Cl)Nc1ccc(S(=O)(=O)N2CCOCC2)cc1	none
COc1cn(CC(=O)Nc2ccc(Cl)cc2)c(CSc2ccc(F)cc2)cc1=O	none
Cc1ccc(-c2ncn(-c3ccc(Nc4nccc(-c5cccc(-n6cncn6)c5)n4)cc3)n2)cn1	none
COc1cc(CN2CCN(Cc3cccc4ccccc34)CC2)c([N+](=O)[O-])cc1OC	MITF primary 70.1 | MITF inh conf inactive | AlphaScreen intf2 inactive
